# Measured potencies and affinities stand elsewhere. Unmarked numbers belong to inactive results.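 How the source made its calls: active means fitted half-maximal dose no more than twice the top valid tested dose, for compounds that lower signal; inconclusive means fit invalid, or curve flat with activity between -70 and -30; inactive means potency past limit, curve flat within ±30, or signal increasing.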
# Biological target: NAD-dependent protein deacylase sirtuin-5, mitochondrial (Homo sapiens) (UniProt Q9NXA8)
# Test: SIRT5 deacylase inhibitors, dose response, biochemical, fluorescence imaging, cherry-pick, set 6 (AID 720597);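 further: lower AMC signal can also come from blocking the trypsin step; 0% = median of neutral control wells and -100% = median of positive control wells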
# Details: Purified SirT5, succinyl-peptide-AMC/trypsin fluorescence; series mostly up to 15 µM; activity change, negative = inhibition: at the top concentration
# Sequence of NAD-dependent protein deacylase sirtuin-5, mitochondrial (Homo sapiens) (Q9NXA8 whole entry, looked up): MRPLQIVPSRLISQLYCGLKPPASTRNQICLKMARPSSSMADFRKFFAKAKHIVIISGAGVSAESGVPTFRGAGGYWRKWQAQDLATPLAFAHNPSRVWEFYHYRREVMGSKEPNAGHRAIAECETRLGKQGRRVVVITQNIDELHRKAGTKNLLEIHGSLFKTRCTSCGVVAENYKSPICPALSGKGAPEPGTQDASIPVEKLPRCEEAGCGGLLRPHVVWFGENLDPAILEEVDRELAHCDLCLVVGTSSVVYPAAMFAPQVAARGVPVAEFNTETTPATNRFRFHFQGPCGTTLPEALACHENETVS
row,SMILES,"activity change, negative = inhibition [%]"
1,C[C@@H]1CN([C@@H](C)CO)C(=O)Cc2cc(NS(=O)(=O)c3ccccc3)ccc2O[C@H]1CN(C)CC1CCCCC1,-21.3
2,C[C@@H]1CCCCO[C@H](CN(C)C(=O)Nc2ccc(F)cc2)[C@@H](C)CN([C@H](C)CO)C(=O)c2cc(NC(=O)Nc3ccc(F)cc3)ccc2O1,21
3,O=C(NCC[C@H]1CC[C@H](NS(=O)(=O)c2cccc(F)c2)[C@H](CO)O1)C1CCOCC1,5.64
4,COc1ccc(CN(C)C[C@@H]2Oc3ccc(NC(=O)CCC(F)(F)F)cc3C(=O)N([C@H](C)CO)C[C@H]2C)cc1,0.69
5,CN(C)CC(=O)N1[C@H](CO)[C@@H](c2ccccc2)C12CN(C(=O)C1CCCC1)C2,13.7
6,Cc1ccc(-c2ccc([C@@H]3[C@@H](CO)N4CCCCN(S(=O)(=O)c5cccc(C)c5)C[C@H]34)cc2)cc1,7.83
7,C[C@H]1CN([C@@H](C)CO)C(=O)Cc2cc(NC(=O)CCCCCC(=O)Nc3ccccc3N)ccc2O[C@H]1CN(C)Cc1ccc(Oc2ccccc2)cc1,-12
8,CCC(=O)N1C[C@H]2[C@@H](c3ccccc31)[C@@H](CO)N2Cc1cc(F)ccc1F,9
9,COc1ccc(S(=O)(=O)N(C)C[C@H]2OCCCC[C@@H](C)Oc3ccc(NS(=O)(=O)c4ccc(F)cc4)cc3C(=O)N([C@H](C)CO)C[C@H]2C)cc1,4.18
10,COc1ccc(NC(=O)N(C)C[C@H]2Oc3ccc(NS(=O)(=O)c4ccc(F)cc4)cc3C(=O)N([C@H](C)CO)C[C@H]2C)cc1,-20.5
11,C[C@@H]1CN([C@@H](C)CO)S(=O)(=O)c2ccc(C#CC(C)(C)O)cc2O[C@@H]1CN(C)Cc1ccc(-c2ccccc2)cc1,-5.45
12,C[C@H](CO)N1C[C@H](C)[C@@H](CN(C)Cc2ccc(C(F)(F)F)cc2)OCCCC[C@H](C)Oc2ccc(NS(=O)(=O)c3ccc(Cl)cc3)cc2C1=O,-16.8
13,COc1ccc(S(=O)(=O)Nc2ccc3c(c2)CC(=O)N([C@@H](C)CO)C[C@H](C)[C@H](CN(C)Cc2ccc(Oc4ccccc4)cc2)O3)cc1,-24.4
14,CC(C)CC#Cc1ccc2c(c1)O[C@@H](CN(C)C(=O)NC1CCCC1)[C@H](C)CN([C@H](C)CO)S2(=O)=O,-5.15
15,CC(C)CC#Cc1ccc2c(c1)O[C@@H](CN(C)S(=O)(=O)c1cccc(F)c1)[C@@H](C)CN([C@@H](C)CO)S2(=O)=O,-21.2
16,C[C@@H]1CN([C@@H](C)CO)S(=O)(=O)c2ccc(C#C[C@@H](C)O)cc2O[C@H]1CN(C)Cc1ccc(-c2ccccc2)cc1,1.09
17,CNC[C@H]1Oc2ccc(NC(=O)Nc3ccc(F)cc3)cc2CC(=O)N([C@H](C)CO)C[C@@H]1C,13.9
18,CCNC(=O)C[C@H]1CC[C@H]2[C@@H](COc3ccc(NS(=O)(=O)c4ccccc4C)cc3C(=O)N2C)O1,-7.91
19,O=C(CCN1CCCCC1)N[C@@H]1CC[C@@H](CC(=O)N2CCC(Cc3ccccc3)CC2)O[C@@H]1CO,-11.3
20,O=C(C1CCCC1)N1CC2(C1)[C@H](c1ccccc1)[C@@H](CO)N2Cc1ccc(Cl)cc1,-8.55
21,C[C@@H]1CN([C@@H](C)CO)S(=O)(=O)c2ccc(-c3cccc(F)c3)cc2O[C@@H]1CN(C)S(=O)(=O)c1ccc(F)cc1,-17.7
22,COc1cccc(C(=O)Nc2ccc3c(c2)C(=O)N(C)C[C@H](OC)[C@@H](C)CN(CCc2ccccc2)[C@@H](C)CO3)c1,-22.3
23,CCC(=O)N1CC2(C1)[C@H](c1ccccc1)[C@H](CO)N2Cc1ccccc1OC,-0.469
24,C[C@H]1CCCCO[C@H](CN(C)Cc2ccc(C(F)(F)F)cc2)[C@@H](C)CN([C@@H](C)CO)C(=O)c2cc(NS(=O)(=O)c3ccc(Cl)cc3)ccc2O1,26.8
25,Cc1ccc(S(=O)(=O)Nc2ccc3c(c2)C(=O)N([C@H](C)CO)C[C@@H](C)[C@H](CN(C)C(=O)Nc2ccc(F)cc2)OCCCC[C@H](C)O3)cc1,-3.75
26,C[C@H](CO)N1C[C@H](C)[C@H](CN(C)C(=O)c2ccccc2F)Oc2ncc(Br)cc2C1=O,-2.09
27,C/C=C/c1ccc([C@@H]2[C@@H](CO)N(C(C)=O)[C@H]2CN(C(=O)COC)C(C)C)cc1,-12.2
28,CNC[C@H]1Oc2ccc(NC(=O)Nc3ccc(F)cc3)cc2CC(=O)N([C@@H](C)CO)C[C@@H]1C,19.6
29,C[C@H]1CCCCO[C@H](CN(C)C(=O)Nc2ccc(C(F)(F)F)cc2)[C@@H](C)CN([C@@H](C)CO)C(=O)c2cc(NS(=O)(=O)c3ccc(Cl)cc3)ccc2O1,-6.61
